LASV entry inh = blocks Lassa virus binding to or entry into cells | Lassa virus pseudotype entry inhibition, cell reporter | Potency, µM (highest dose often 37.9 µM), without a hit: at the top dose activity change, negative = inhibition, most hits filed as inhibitors | actives 1.2% (n = 300,000) | AID 540256; calls by dose curve; tested in HEK293 cells; also: potency is read from the fitted curve at half-maximal effect; nearly all actives have a fitted effect of over 50% in size
HCV inhibitor = blocks hepatitis C virus | Huh7.5.1 HCVcc-Cre infection, luciferase reporter, 44 h | Potency, µM (titrated, usually from 41.8 µM), without a hit: at the top dose activity change, negative = inhibition, usual class: inhibitors | actives 3.4% (n = 340,000) | AID 651820; active = well fitted inhibition curve with a large enough effect; inconclusive = small, poorly fitted or top-dose-only effect, or another doubt; inactive = no such curve, though single readings can be large or run the other way; also: potency is read from the fitted curve at half-maximal effect
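After 44 h co-culture of compound, cells and HCVcc-Cre (~0.5 moi), substrate is added for 15 min at room temperature and luciferase measured over 15 sec. Cells were seeded at 1,000/well and pre-cultured 4 h.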
HCMV inh = inhibitors of human cytomegalovirus; AID 1259415; actives 4.5% (n = 410,000); HFF cells, HCMV-luciferase reporter, 72 h; stronger effect = lower value; activity change, negative = inhibition, % at 57.5 µM; in the data active = activity change below about -60%; inconclusive = no clear call, values can overlap the other calls; inactive = above about -39%
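HFF cells seeded 16 h at 37C, treated with compounds, infected with luciferase-reporter HCMV at MOI 1 PFU/cell; luciferase read at 72 h post infection, normalized to buffer-only and Salinomycin controls.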
FMDV antiviral = antivirals against foot and mouth disease virus; FMDV antiviral cell-based qHTS; Potency, µM (top dose mostly 57.9 µM), without a hit: at the top dose activity change, negative = inhibition, most hits filed as inhibitors; actives 1.2% (n = 410,000); AID 1159524; calls by dose curve; tested in HEK293T cells; also: read-out not given here; potency is read from the fitted curve at half-maximal effect; nearly all actives have a fitted effect of over 45% in size
MARV entry inh = Marburg virus entry inhibition | Marburg virus pseudotyped entry inhibition, cell reporter | Potency, µM (doses to about 37.8 µM), without a hit: at the highest dose activity change, negative = inhibition, actives largely listed as inhibitors | actives 1.8% (n = 300,000); calls by dose curve; tested in HEK293 cells; also: potency is read from the fitted curve at half-maximal effect
Active calls of the source: *; u = inconclusive; x = not tested or not shown; + = active, no number; [ ] = another dose, or the depositor's remark. Only some compounds are listed: those with a hit (about 7.9% of all), similar ones and a draw of the others. % is scaled to controls: 0 for no effect and ±100 for the full control effect.

SMILES	LASV entry inh	HCV inhibitor	HCMV inh	FMDV antiviral	MARV entry inh
COc1cc(NC(=O)c2cnc(NCc3ccccc3)nc2C)cc(OC)c1OC	-26%[46.1 µM]	3.5µM*	-33	0%	u
CCC(=O)N1CCC1(C)C(=O)Nc1ccc(OC(F)F)cc1 (stereo not drawn)	x	x	-63*	-10%	x
O=C(Nc1ccc(-c2csc(Nc3ccccc3)n2)cc1)c1ccccc1	x	u	-63*	-21%	x
CN(C(=O)CSc1nc2ccccc2n1CC(=O)NCc1ccc(F)cc1)c1ccc(F)cc1	-17%[46.1 µM]	x	u	16%	x
CCn1nc(C(=O)NNC(=O)c2ccccc2OCc2c(C)noc2C)c2ccccc2c1=O	x	u	-83*	-28%	x
CCOC(=O)c1c(N)sc2c1CCC(CC)C2 (stereo not drawn)	-1%	-5%	14	-18%	-15%
COc1cc([N+](=O)[O-])ccc1NC(=O)Nc1cnccn1	x	u	-61*	8%	x
CC(C(=O)O)N1C(=O)c2ccccc2C1=O (stereo not drawn)	0%	6%	-99*	-10%	1%
COc1cccc(CNC(=O)C2CCN(c3nc4ccc(Cl)cc4[nH]3)CC2)c1	-1%[46.1 µM]	x	0	-27%	x
CC(C)CN=C(NS(=O)(=O)c1ccccc1)C(Cl)(Cl)Cl	u	5µM*	-100*	u	u
CC(=O)c1ccccc1-c1ccc2c(c1)CC(CNC(=O)C[C@@H]1C[C@@H](C)NC(=S)N1)O2 (stereo partly drawn)	x	x	x	-9%	x
CN(C)C(=O)Oc1ccnc2cc(Cl)ccc12	14%	-7%	+	-12%	1%[46.1 µM]
O=C(c1ccc2c(c1)N(Cc1ccccc1)C(=O)c1ccccc1S2=O)N1CCC(Cc2ccccc2)CC1 (stereo not drawn)	u	x	-76*	u	u
COc1cc(COc2ccc3c(C)c(Cc4ccccc4)c(=O)oc3c2)cc(OC)c1OC	u	u	26	u	u
CC(=O)c1cccc(Nc2nc(-c3ccccc3)nc3ccccc23)c1	-25%	10µM*	-31	u	-28%
CC(C)CC(=O)NCC1(N(C)C)CCCCC1	5%[46.1 µM]	x	13	-29%	-26%[46.1 µM]
CC(C)(C)NC(=O)NC(=O)COc1ccc(Br)cc1Br	5.8µM*	-22%	84	u	u
Cc1occc1-c1nnc(SCC(=O)Nc2nc(C(C)(C)C)cs2)o1	-22%	u	-69*	-23%	u
Cc1nn(C(C)C)c(C)c1CN1CCCC(C(=O)c2cccc(OC(C)C)c2)C1 (stereo not drawn)	u	u	-32	u	13µM*
CC(C)c1ccc(NC(=O)c2cc3c(s2)-c2ccccc2SC3)cc1	-9%[46.1 µM]	x	u	-2%	-10%[46.1 µM]
Cc1ccc(-n2cc(-c3ccccc3)c3c(N4CCN(C)CC4)ncnc32)cc1	u	-27%	55	0%	u
CCn1c(C)nc2cc(-c3nc4n(n3)Cc3ccccc3-4)ccc21	u	-25%	x	0.79µM*	u
COc1ccccc1N1CCN(C(=O)c2ccccc2SCC(=O)NCc2ccco2)CC1	18%	1%	-21	4%	u
C[C@]12CCC3C(CC[C@H]4C[C@@H](O)CC[C@]34C)C1C[C@@H](O)[C@]2(C)O (stereo partly drawn)	12%[46.1 µM]	2%	3	-18%	-4%[46.1 µM]
S=C(NCc1ccccc1)N1CCN(Cc2ccc3c(c2)OCO3)CC1	0%	3%	-35	-3%	u
SMILES	LASV entry inh	HCV inhibitor	HCMV inh	FMDV antiviral	MARV entry inh
S=C(Nc1cccc(Cl)c1Cl)NC1CCN(Cc2ccccc2)CC1	u	u	-66*	-6%	u
CCn1c2ccccc2c2cc(/C=N/n3c(-c4cc(C)[nH]n4)n[nH]c3=S)ccc21	u	u	10	0%	5µM*
COc1ccc(CCNC(=O)c2ccc3nc(-c4ccco4)c(-c4ccco4)nc3c2)cc1OC	8.2µM*	2.8µM*	x	16µM*	10µM*
O=C(c1ccc2c(=O)n(C3CCCC3)c(=S)[nH]c2c1)N1CCCCCC1	u	u	u	u	-28%[46.1 µM]
COc1ccccc1C(CNC(=O)CNC(=O)c1ccccc1Cl)N1CCCC1 (stereo not drawn)	x	-10%	-101*	-11%	x
O=c1c2sc3ccccc3c2n(Cc2ccccc2F)c(=O)n1CCc1ccccc1	u	x	28	38%	28%[46.1 µM]
O=C(CSc1nc(-c2ccco2)cc(C(F)(F)F)n1)Nc1ccc2c(c1)CCC2	-28%	u	-22	-12%	u
CCCN(CCC)C(=O)Cn1c(=O)n(Cc2ccc(C(=O)NCCc3ccc(OC)c(OC)c3)cc2)c(=O)c2ccccc21	9%[46.1 µM]	x	5	0%	10%[46.1 µM]
COc1ccc(C(=O)Nc2nnc(S(=O)(=O)N3CCN(c4ccc(C)cc4)CC3)s2)cc1	1%[46.1 µM]	x	16	3%	x
COc1cc(Cl)c(C)cc1N1C(=O)[C@@H]2C[C@H]1CN2Cc1ccccn1	x	x	x	-11%	x
COc1ccc(/C=C/C(=O)NC(C)CCc2ccccc2)cc1OC (stereo not drawn)	-19%	u	-36	-18%	-2%
O=C(O)c1ccc(S(=O)(=O)NN=Cc2c[nH]c3ccccc23)cc1	x	x	7	-2%	x
Cc1cc(C)n(-c2nc(C)c(C)c(=O)n2CC(=O)Nc2ccc(OC(F)(F)F)cc2)n1	11%[46.1 µM]	x	u	-23%	x
Cc1cccc(NC(=S)NCCc2c[nH]c3ccccc23)c1	u	-13%	-80*	13%	u
O=C(OCCOc1ccc(Cl)cc1)c1cc(S(=O)(=O)N2CCCCC2)ccc1N1CCOCC1	x	3.5µM*	u	u	x
CCc1ccc(NC(=O)CCc2c(C)nn(-c3ccc(N4CCCC4)nn3)c2C)cc1	-5%[46.1 µM]	x	3	15%	x
O=C(Nc1nc(-c2ccc(Br)cc2)cs1)c1cccnc1	-2%	-30%	-64*	-17%	-27%[46.1 µM]
Cc1cc2c(cc1S(=O)(=O)NCc1ccc(F)cc1)OCCN2C	13%[46.1 µM]	x	-25	66%	x
Cc1[nH]c2ccccc2c1C(=O)COC(=O)c1cccc(S(=O)(=O)N2CCCCC2)c1	u	u	-78*	-4%	u
CC1CN=C(c2cc(Cl)c(N)c(Cl)c2)c2c3ccccc3[n+]([O-])n21 (stereo not drawn)	x	x	55	x	x
c1ccc(C(c2nnnn2Cc2cccs2)N2CCN(C3CCCC3)CC2)cc1 (stereo not drawn)	-18%	-3%	-7	-13%	u
O=C1c2ccc(Oc3cccc([N+](=O)[O-])c3)cc2C(=O)N1c1ccccn1	x	0%	-23	-6%	x
CCN(CC)S(=O)(=O)c1cc(C(=O)Nc2ccncc2)ccc1Cl	-29%	u	-87*	x	u
CCC(=O)N1c2ccccc2CC1C(=O)NCc1ccccc1C (stereo not drawn)	-5%[46.1 µM]	x	2	-2%	x
CCc1cc(C(=O)NCc2c(C)ncc3c2CCN(C(=O)C2=CCCC2)C3)no1	x	x	x	-7%	x
Cc1ccccc1OCCSc1nc2ccc(NC(=O)c3cccs3)cc2s1	10%[46.1 µM]	x	-39	u	-9%[46.1 µM]
Cc1cccc(Cn2c(SCc3ccc(C(=O)NCCc4ccccc4)cc3)nc3cccnc32)c1	u	x	3	-3%	x
CCc1cccc(C)c1NC(=O)CSc1nc2ccccc2nc1Cc1ccccc1	0%[46.1 µM]	x	-68*	-10%	x
COc1ccc(CNC(=O)Cn2ccc3cc(S(=O)(=O)N4CCCCCC4)ccc32)c(OC)c1	u	x	-15	-5%	x

Compound activity: PubChem, National Center for Advancing Translational Sciences (NCATS)
